Screens as filed in PubChem.
The list is a sample of the results.
aSyn UTR act: Activators working through SNCA 5'UTR binding (MLPCN) | alpha-synuclein 5'UTR reporter, activators screen | activity score, % (tested at 7.5 µM), hits read low | 7.1% of 300,000 active | AID 1814; in the data active = activity score below about -60%
Active calls of the source: *.

SMILES | aSyn UTR act
O=C(c1ccccc1)c1ccc(N2CCCC2)cc1 | -109*
O=C(Nc1ccccc1C(=O)N/N=C/c1ccncc1)c1ccccc1 | -140*
O=C(c1cc(-c2ccccc2)on1)N1CCCCCC1 | -200*
O=C(NCc1ccccc1)c1cc(-c2ccco2)on1 | -97*
Cc1ccc(NC(=O)c2nnn(-c3ccc4c(c3)OCCO4)c2N)cc1 | -149*
COc1ccc(-c2csc(NC(=O)c3ccoc3C)n2)cc1 | -124*
COc1ccc(-n2nc3cc(C)c(N)cc3n2)cc1Cl | -142*
O=C(Nc1cc2c(cc1Br)OCCCO2)c1ccccc1 | -104*
CN(C)c1ccc(NC(=O)Nc2ccc3c(c2)nnn3C)cc1 | -109*
COc1ccccc1CCNC(=O)C(=O)c1cn(CC(=O)N2CCOCC2)c2ccccc12 | -106*
CC(C)(C)C(=O)Nc1nnc(CCc2ccccc2)s1 | -126*
O=c1c2ccccc2sc2ccc(C#CC3(O)CCCCC3)cc12 | 104
COc1ccc(-c2cn3cc(C(=O)NN)ccc3n2)cc1 | -92*
Cn1c(=O)c2c(nc(SCCN3CCOCC3)n2Cc2ccc(F)cc2)n(C)c1=O | -130*
CCNc1nc(N)nc(Oc2ccc(C(=O)OC)cc2)n1 | -71*
Cc1cc(C)cc(Oc2ncnc3c2ncn3Cc2c(Cl)cccc2Cl)c1 | 35
COC(=O)C1=C(C)NC(C)=C(C(=O)OCC(C)C)C1c1ccccc1[N+](=O)[O-] (stereo unspecified) | 71
Clc1ccc(-c2csc(Nc3ccccc3)[n+]2Cc2ccco2)c(Cl)c1 | -269*
CC(=O)c1cccc(OCc2cc(C(=O)N3CCSCC3)no2)c1 | -152*
CCCCNC(=O)CCC(=O)Nc1ccc2nc(N3CCC(C)CC3)cc(C)c2c1 | -69*
COc1ccc(Oc2nccc(-c3ccc(F)cc3)c2C#N)cc1 | -82*
O=C(Nc1ccc2ccccc2n1)c1ccccc1Br | -146*
C=CCn1c(C)cc(C(=O)COC(=O)[C@@H](NC(=O)c2ccccc2Cl)C(C)C)c1C | -70*
CCOC(=O)c1cccc(NC(=O)c2cccs2)c1 | -65*
CCCC(=O)Nc1sc2c(c1C#N)CCCCC2 | -167*
SMILES | aSyn UTR act
CC(C)NC1=C(Cl)C(=O)c2ccccc2C1=O | -91*
O=C(c1cc(-c2ccncc2)nc2c(Cl)cccc12)N1CCN(c2ccccc2F)CC1 | 99
Cc1ccc(NC(=O)c2ccc3c(c2)CCN3S(C)(=O)=O)cc1C | -112*
O=C(Nc1nnc(C2CCCCC2)s1)c1cccs1 | -163*
COc1cc2c(cc1NC(=O)c1ccc3c(c1)OCO3)oc1ccccc12 | -285*
O=C(N/N=C/c1ccccc1Cl)c1ccc(F)cc1 | -189*
Cc1ccoc1C(=O)Nc1cccc2ccccc12 | -92*
Cc1noc(NC(=O)c2ccc(Cl)cc2)c1Cl | -70*
Nc1cnnc(N/N=C\c2ccccc2)c1Cl | -92*
COc1ccc(NC(=O)Nc2ccc(Br)cn2)cc1OC | -69*
NNC(=O)c1nn(-c2ccccc2)cc1O | 83
CCOC(=O)c1csc(NC(=O)c2cc3ccccc3o2)n1 | -125*
O=c1c2cccc(Cl)c2nc2n1Cc1ccccc1-2 | -154*
CCOC(=O)Cc1csc(NC(=O)c2cccs2)n1 | -176*
CCN(CC)C(=O)C(C)N(C#N)c1nc(Cl)nc(N(C)C)n1 (stereo unspecified) | -122*
Cc1cc(C)c2nc(N3CCCC(C(=O)NC4CCCC4)C3)sc2c1 (stereo unspecified) | -90*
Cc1cccc(OCC(=O)Nc2ccc3c(c2)nc2n3CCOC2)c1 | -69*
c1ccc2oc(C3=NNC(=NC4CC4)SC3)cc2c1 | -135*
COc1ccc(CCNC(=O)C2CC(c3ccccc3[N+](=O)[O-])=NO2)cc1 (stereo unspecified) | -95*
Nc1cc(-c2nc3ncccc3o2)ccc1Cl | -273*
Cc1cc(C)c([N+](=O)[O-])cc1-c1ccc(/C=N/c2c(-c3ccco3)nc3ccccn23)o1 | -92*
Nc1nc(COc2ccc3ccccc3c2)cs1 | -79*
O=C(Cc1cccc2ccccc12)Nc1ccc2c(c1)C(=O)NC2=O | -65*
CN(C)CCCN(C(=O)C1=COCCO1)c1nc2ccc(Br)cc2s1 | -63*
CCOc1ccc(N=C(C)C2=C(O)c3ccccc3C2=O)cc1 | -123*
SMILES | aSyn UTR act
CCN(C(=O)c1ccccc1F)c1nc(-c2ccc(OC)cc2)cs1 | -199*
CCOc1ccc(NC(=O)CN(c2ccc(OC)cc2)S(C)(=O)=O)cc1 | -138*
O=C(Nc1ccccc1)Nc1ccccn1 | -126*
Cc1ccc(C(=O)/C=C/Nc2ccc([N+](=O)[O-])cc2Br)cc1 | -124*
CCCN1CCC(=O)N([C@H](CSc2ccc(OC)cc2)c2ccccc2)CC1 | -77*
S=C(c1ccc(-c2ccc(Br)cc2)o1)N1CCOCC1 | -178*
O=C(Nc1ccc2ncccc2c1)c1cc(Cl)ccc1Cl | -80*
C/C(=N\Nc1ncc(Cl)cc1Cl)c1ccccn1 | 101
O=C(CCc1ccccc1)Nc1ccc(Cl)cn1 | -314*
CS(=O)(=O)N1N=C(c2ccccc2)CC1c1ccc2c(c1)OCO2 (stereo unspecified) | -275*
COc1ccccc1NC(=S)Nc1ccc2cn[nH]c2c1 | -101*
Cn1nc(-c2ccc(Cl)cc2)c2cc(C(=O)NCCN3CCOCC3)sc21 | -107*
Cc1ccc(CNc2ccc(N3CCOCC3)cc2)s1 | -86*
O=C(N/N=C/c1ccc(N2CCOCC2)cc1)c1cccs1 | -179*
COc1cc(/C=N/NC(=O)c2cccnc2)ccc1OCC(=O)Nc1ccccc1Cl | -73*
N#C/C(C(=O)N1CCOCC1)=C1\Nc2ccccc2S1 | -65*
Cc1nc2ccccn2c1C(=O)N/N=C/c1ccc2c(c1)OCO2 | -96*
O=C(Nc1cccc(Br)c1)c1cc2ccccc2o1 | -184*
O=C(/C=C/c1ccc(OC2CSC2)cc1)c1ccccc1 | -153*
CCSc1ccc(-c2cccc([N+](=O)[O-])c2)nn1 | -89*
CCC(C)C(=O)N1CCc2cc(-c3csc(N)n3)ccc21 (stereo unspecified) | -172*
Fc1ccc(-n2nnc(-c3cnc4ccccc4c3)n2)cc1 | 94
Cc1sc(NC(=O)c2ccco2)nc1-c1ccc2c(c1)CC(C)N2C(=O)C1CC1 (stereo unspecified) | -106*
c1ccc(N2OCC3Cn4c(nc5ccccc54)C32)cc1 (stereo unspecified) | -64*
Cc1ccc2nc(-c3ccc4c(c3)OCCO4)cn2c1 | 110
SMILES | aSyn UTR act
Cc1ccn2cc(-c3ccc(NC(=O)c4ccco4)cc3)nc2c1 | -95*
COC(=O)CCC(=O)NC(=S)Nc1sc(C)c(C)c1C(N)=O | 90
N#C/C(=C\c1c[nH]c2ccccc12)C(=O)NCC1CCCO1 (stereo unspecified) | -73*
CC(C)=C1C2C=CC1C1C(=O)N(c3ccc4c(c3)OCO4)C(=O)C21 (stereo unspecified) | -86*
COC(=O)/C(=C/c1cccc([N+](=O)[O-])c1)NC(=O)c1ccc(OC)cc1 | -216*
CC(/C=C/c1ccccc1F)=N\NC(=O)C(C)C | -78*
COc1cccc(C(=O)/C=C2\Sc3ccccc3N2C)c1 | -131*
CCOc1ccc(OCc2ccc(C(=O)N3CCCC(C)C3)cc2)cc1 (stereo unspecified) | -63*
CC1Cc2cc(/C=C3/SC(=S)N(C)C3=O)ccc2O1 (stereo unspecified) | -86*
Cc1ccc(Nc2nnc(-c3ccccc3N)o2)cc1C | -135*
N/C(=N\OC(=O)CSc1ccccc1)c1ccc([N+](=O)[O-])cc1 | -121*
Cc1[nH]c(N=Nc2ccccc2)nc1N=Nc1ccccc1 | 63
O=C(/C=C/c1ccc2c(c1)OCO2)c1ccc[nH]1 | -279*
O=C(NC(=S)Nc1ncccn1)c1ccccc1Cl | -181*
CCOc1ccc(C(=O)O/N=C(\N)c2ccccn2)cc1OCC | -103*
C/C(=N\NC(=O)c1cc(-c2cccnc2)nc2ccccc12)c1ccccc1O | 86
O=C1C2C3C=CC(C3)C2C(=O)N1/N=C/c1cn(Cc2ccccc2)c2ccccc12 (stereo unspecified) | 66
Cc1ccc(OCCn2nc3ccccc3n2)c(C)c1 | -90*
